Rows were chosen to be rich in hits. Some 21% of all compounds tested hit in one or more screens of this group.
CHX counter – counter-screen for Shiga toxin inhibitors: cycloheximide protein synthesis inhibition; cell reporter, cycloheximide protein synthesis inhibition counterscreen; max response, %; 300,000 tested, 12% active; AID 2314; in the data active = max response mostly above about 13%, no sharp cut-off; inactive = mostly below about 14%; also: read at 38.3 µM for the half of the compounds with a filed dose
Shiga inhibitor – Shiga toxin inhibition. 290,000 tested, 9.2% active. inhibition, % at 38.7 µM. Vero cells, Shiga toxin protein synthesis inhibition reporter; in the data active = inhibition mostly above about 28%, no sharp cut-off; inactive = mostly below about 43%
Pf growth 48h – inhibits P. falciparum growth in the first generation, 48 h; P. falciparum luciferase growth in erythrocytes, 48 h; Potency, µM (highest dose often 28.7 µM), most hits filed as inhibitors; 310,000 tested, 5.9% active; AID 504832
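Read-out is firefly luciferase luminescence from an integrated reporter in P. falciparum, so falling signal marks reduced parasite growth. Infected erythrocytes were at 2% hematocrit and 0.1% parasitemia (final) in Albumax-supplemented RPMI 1640.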
AMA1-RON2 inh – disrupts binding of P. falciparum AMA1 to RON2 | Potency, µM (titrated, usually from 58.2 µM), actives largely listed as inhibitors | AlphaScreen AMA1-biotinylated RON2 peptide binding | 360,000 tested, 0.2% active; also: nearly all actives have a fitted effect of over 45% in size
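AMA1 (3D7) with his tag at 25 nM final met compounds first, then biotinylated RON2 peptide at 25 nM; detection used donor plus acceptor beads, 10 µg/mL apiece, read by AlphaScreen after 30 min at room temperature.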
Pf growth 96h – inhibits malaria parasite growth, 96 h; P. falciparum luciferase reporter growth, 96 h; Potency, µM (highest dose often 28.7 µM), hits mostly inhibitors; 320,000 tested, 6.9% active; AID 504834
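Infected RBCs, 2% Hct / 0.05% parasitemia final; luciferase-reporter P. falciparum; cpd 96 h, 37 C, 5% CO2; luciferase detection reagent; luminescence.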
HCV inh – blocks hepatitis C virus; Huh7.5.1 HCVcc-Cre infection, luciferase reporter, 44 h; Potency, µM (doses to about 41.8 µM), usual class: inhibitors; 340,000 tested, 3.4% active
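1,000 cells/well; 4 h culture; + compound; + HCVcc-Cre (~0.5 moi); 44 h; luciferase substrate, RT 15 min; read 15 sec.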
A number is an active result; - = inactive; ? = inconclusive; . = no result given; [ ] = another dose, or the depositor's remark. Unless noted, calls follow the shape of the dose curve; as a rule, active = well fitted curve in the direction sought with a large enough effect; inconclusive = small, poorly fitted or top-dose-only effect, or another doubt; inactive = no such curve, though single readings can be large; an effect the other way counts as inactive or inconclusive.

SMILES | CHX counter | Shiga inhibitor | Pf growth 48h | AMA1-RON2 inh | Pf growth 96h | HCV inh
CN1C(=O)NC(c2cccc([N+](=O)[O-])c2)C2=C1CCCC2=O (centres undefined) | - | - | -[0.00184 µM] | - | - | -
COc1ccc(C(=O)NC(=O)COC(=O)c2ccc3ncsc3c2)cc1 | 32 | 35 | - | . | - | -
CC(C)[C@H](NC(=O)c1ccccc1)C(=O)OCC(=O)Nc1ccc2c(c1)OCCO2 | - | - | - | - | - | -
COc1cccc(-c2noc(CCC(=O)Nc3cccnc3)n2)c1 | 24.6 | - | - | - | . | -
COc1ccccc1NC(=O)c1ccc(NC(=O)COC(=O)C(C)C)cc1 | - | - | 7.4µM | - | 6.6µM | -
COC(=O)c1cc(S(=O)(=O)N2CCN(c3ccc(OC)cc3)CC2)cn1C | - | - | - | - | - | -
O=C(c1ccc(S(=O)(=O)N2CCCCCC2)cc1)N1CCN(c2ccccc2)CC1 | - | - | ? | - | - | -
CC1Sc2ccc(S(=O)(=O)N3CCC(C(=O)NCC(C)c4ccccc4)CC3)cc2NC1=O (centres undefined) | - | - | ? | - | - | 11µM
Cc1cc(C(=O)Nc2ccc(Br)cc2F)n(-c2ccccc2)n1 | - | - | -[0.00184 µM] | - | - | -
CC(=O)Nc1cc2oc3ccccc3c2cc1[N+](=O)[O-] | . | . | . | - | . | ?
Cc1cc(C)cc(NC(=O)NCc2c(-c3ccccc3)noc2C)c1 | - | - | ? | - | ? | ?
Cc1cccc2nc(-c3ccccc3)nc(N[C@@H](CO)c3ccccc3)c12 | - | - | 13.1µM | - | 13.1µM | ?
C/C(CCN1CCc2nc(-c3ccccc3)c(-c3ccccc3)cc2C1)=N\O[C@@H](C)c1cn([C@H](CO)Cc2ccccc2)nn1 | - | - | ? | . | 13µM | -[8.37 µM]
CC(C)(C)S(=O)N1Cc2cc(C(=O)Nc3ccc(-c4ccccc4)cc3)nc(-c3cccc(-c4cc5ccccc5o4)c3)c2[C@@H]1CCO (some centres undefined) | . | . | . | - | . | .
Cc1ccc(C(=O)N2CCN(S(=O)(=O)N3CCCCC3)CC2)cc1 | - | - | - | - | 10.4µM | -
Cc1ccc2c(c1)-n1c(nc3cc(Cl)ccc3c1=O)C(CC(C)C)NC2=O (centres undefined) | . | . | . | . | . | -
CCN(CCn1cccn1)C(=O)CCc1nnc(Cc2c[nH]c3ccccc23)o1 | - | - | - | - | - | -
CCCn1c(CCC(=O)O)ccc1-c1ccc(F)cc1 | - | - | - | - | 9.3µM | -
COc1cccc(C(=O)Nc2ccc(C(=O)c3ccccc3)cc2)c1 | 36 | . | - | - | ? | 10µM
Cc1ccccc1-c1nnc(-c2ccc(Br)cc2)o1 | 21 | - | . | - | - | -
c1ccc(Nc2ncnc3c2oc2ccccc23)cc1 | 66 | 121 | - | - | - | -
CCCS(=O)(=O)NCCc1cc2cc(C)c(C)cc2[nH]c1=O | - | - | ? | - | - | -
O=C(COc1ccc2ccccc2c1Br)N1CCCC1 | 42 | - | - | - | ? | -
CC(=O)c1cnc(-c2ccccn2)s1 | 34 | - | 10µM | - | ? | -
Fc1ccc2[nH]c3c(N4CCN(C5CCCCC5)CC4)ncnc3c2c1 | - | - | 2.3µM | . | - | .
SMILES | CHX counter | Shiga inhibitor | Pf growth 48h | AMA1-RON2 inh | Pf growth 96h | HCV inh
CCOC(=O)c1[nH]c(C)c(C(=O)NC2CCCCCC2)c1C | - | - | - | - | 9.3µM | -
CCCCCn1c(=O)[nH]c2cc(C(=O)NC3CCN(Cc4ccccc4)CC3)ccc2c1=O | . | . | . | - | . | -
Cc1ccnc(NC(=O)C2CC(=O)N(c3ccc4c(c3)OCCO4)C2)c1 (centres undefined) | 34 | 92 | - | - | - | -
CCC(CC)c1nnc(NC(=O)c2ccc3ccccc3n2)s1 | 38 | 105 | - | - | - | -
COC(=O)C(Cc1ccc(O)cc1)NC(=O)C(C)NC(=O)c1ccc(C(C)(C)C)cc1 (centres undefined) | - | - | - | - | - | -
Clc1ccc(-n2ncc3c(NCc4cccs4)ncnc32)cc1 | - | - | ? | - | ? | -
O=C(c1ccco1)N(CCC(c1ccccc1)c1ccco1)Cc1ccccc1 (centres undefined) | - | - | ? | ? | 13.1µM | -
Cc1csc(SCC(=O)Nc2ccc3c(c2)OCCO3)n1 | 42 | 75 | - | - | - | -
CCCCn1c(N)c(N(CCC)C(=O)C2CCCC2)c(=O)[nH]c1=O | . | . | - | - | ? | -
COc1cc(/C=N/NC(=O)C2=NNC(=O)C2C)ccc1O (centres undefined) | 27.4 | - | - | - | - | ?
COC(=O)C1CCN(C(=O)COC(=O)CCc2nc3ccccc3c(=O)[nH]2)CC1 | - | - | - | - | - | -
OCCC1CN(Cc2cccc(-n3cccn3)c2)CCN1Cc1ccccc1 (centres undefined) | - | - | - | - | ? | -
Cn1ncc(Cl)c1C(=O)N1CCN(c2ncccn2)CC1 | - | - | -[1.15 µM] | - | -[5.75 µM] | -
O=C(Nc1ccc2c(c1)CCC2)C1CCCN(c2ncccn2)C1 (centres undefined) | 37.8 | 43.3 | - | - | - | -
COc1cc(C(=O)OCCN2CCCCC2)ccc1O | - | - | - | - | - | -
O=C(COc1ccc2ccccc2c1Br)Nc1ncn[nH]1 | 32 | 76 | - | - | . | -
CCOc1ccc(OCCSc2nc3ccccc3[nH]2)cc1 | - | - | - | - | ? | ?
O=C(NC1CCN(Cc2ccc(Cl)cc2Cl)CC1)c1ccccc1 | - | - | -[0.00184 µM] | - | 2.9µM | ?
O=C(CC1CCCC1)Nc1ccc(Br)cc1 | 32 | 76 | - | - | - | ?
COc1cc2cc3c(N)c(C(=O)Nc4sc(C)c(C)c4C#N)sc3nc2cc1OC | - | - | ? | - | 12µM | -
COc1cc([C@@H]2Oc3cc(C4Oc5cc(O)cc(O)c5C(=O)[C@H]4O)ccc3O[C@H]2CO)ccc1O (some centres undefined) | . | . | 10µM | - | 13µM | ?
Cc1ccc(C)c(NS(=O)(=O)c2ccc3c(c2)Cc2cc(S(=O)(=O)Nc4cc(C)ccc4C)ccc2-3)c1 | - | - | ? | - | - | -
Cc1c(C(=O)NC2CCN(Cc3ccccc3)C2)oc2c(Cl)cccc12 (centres undefined) | - | - | - | - | - | -
CCc1ccc(-c2nc(CS(=O)CC(=O)NCCCN3CCC(C)CC3)c(C)o2)cc1 (centres undefined) | 19 | - | ? | - | - | ?
CCc1ccc2oc(-c3cccc(NC(=O)c4cccnc4)c3)nc2c1 | 34.5 | 66.1 | - | - | - | ?
SMILES | CHX counter | Shiga inhibitor | Pf growth 48h | AMA1-RON2 inh | Pf growth 96h | HCV inh
CN(C)c1ccc(/C=N/NC(=O)CCc2nc3ccccc3[nH]2)cc1 | - | - | - | - | - | -
Cn1nnc(NC(=O)c2ccco2)n1 | - | - | - | - | - | -
CCOC(=O)c1ccc(NC(=O)[C@@H](NC(N)=O)C(C)C)cc1 | - | - | - | - | - | -
O=C(CCNC(=O)c1ccco1)NCCc1c[nH]c2ccccc12 | . | . | . | - | . | -
O=c1nc2n(CCO)c3ccccc3cc-2c(=O)[nH]1 | . | . | . | - | . | -
O=C(O)c1cccc(NC(=S)N/N=C/c2cccc(O)c2)c1 | - | - | - | - | - | -
